We go through 54 compounds from PubChem BioAssay AID589 (National Center for Advancing Translational Sciences (NCATS), 2007).

Screen size: about 59,000 compounds; about 6,200 (11%) were called active. Another 9% or so got no clear call; they are omitted. This is one part of a sample in which actives are shown more often than they occur. Rule as the data show it: active = max dye-equivalent concentration above about 10 nM; inconclusive = mostly about 1.1 nM to 9.6 nM; inactive = weaker than that.

The nature of this experiment: qHTS Assay for Spectroscopic Profiling in 4-MU Spectral Region. The following applies: compound autofluorescence, 340/450 nm, 4-MU equivalents; hits give high values. The source says: NIH Molecular Libraries Screening Centers Network [MLSCN] NIH Chemical Genomics Center [NCGC] […] Occasionally, the artifactual effect may originate from the compounds own spectral or other biophysical properties which generally tend to track its assay concentration. Pre-screening/profiling the library with respect to the compounds spectral properties should help one exclude false positives early on. While the most informative fluorescent profiling data set is obtained by performing a full excitation and emission scan of each well by using a monochromator-based plate reader, such an approach is practical only on a very limited scale as scanning each well requires long time. An alternative approach, applied here, is to perform plate reader scans using selected excitation and emission wavelength pairs to generate a multidimensional relational database that correlates compound concentration and the respective relative fluorescence intensity at a given wavelength set. A standard curve of 4-methylumbelliferone (4-MU) present on each plate as six-point concentration series, was used to compute a normalized fluorescence response, termed dye-equivalent concentration, for each compound at each concentration.
NCGC Assay Protocol Summary: Buffer: 100 mM Tris buffer, pH 8.0 Dye standard plate: The wells in columns 1 through 4 of a Kalypsys polypropylene 1536-well compound plate were filled with standard solutions of fluorophore corresponding to the spectral region of interest. Solutions of 4-MU were placed in the following wells: A1, B1: 3 mM, A2, B2: 300 uM, A3, B3: 30 uM, A4, B4: zero (DMSO), C1, D1: 3 uM, C2, D2: 900 nM, C3, D3: 300 nM, C4, D4: zero (DMSO). Assay Steps: Six uL of buffer were dispensed to 1536-well Greiner black plates. Compounds and dye standards (23 nL) were transferred via Kalypsys PinTool. The plates were incubated for 15 min at room temperature, and then read on ViewLux (Perkin-Elmer) High-throughput CCD imager using 340 nm and 450 nm excitation and emission filter set. Keywords: NIH Roadmap, MLSCN, MLI, MLSMR, qHTS, NCGC, Fluorescent Profiling, 4MU, 4-MU
(In general: Quantitative high-throughput screening tests each substance at several concentrations.)
On to `Cc1nc2c(c(=O)n1Cc1ccco1)c1nc3ccccc3nc1n2Cc1ccccc1`, for which the max dye-equivalent concentration is 93 nM (active).
Then `CCOc1ccccc1Nc1nnc(SCC(=O)Nc2cc(C)on2)s1`, with “inactive”.
With `COc1ccc(/C(O)=C2/C(=O)C(=O)N(CCCN(C)C)C2c2ccccc2)cc1OC` (centres undefined) the entry was “inactive”.
For `CC(C)NC(=O)N1CC[C@@]2(CCCN(C(=O)c3cccc(F)c3)C2)C1`, the max dye-equivalent concentration entry is “inactive”.
Take `CCC(CC)C(=O)Nc1cccc(C(=O)N2CCCC2)c1`: the max dye-equivalent concentration result was “inactive”.
Then `COC(=O)c1[nH]c2ccccc2c1NC(=O)CN1CCCc2ccccc21`, with “inactive”; and `COCCn1nnnc1C(c1cc2ccc(OC)cc2[nH]c1=O)N1CCc2ccccc2C1` (centres undefined), with 17 nM (active); and `O=S(=O)(NCc1ccc2c(c1)OCO2)c1cccc2nsnc12`, with “inactive”.
Regarding `CCOc1nc(-c2ccc(OC)cc2)ccc1-c1noc(-c2cc(OC)c(OC)c(OC)c2)n1`, the max dye-equivalent concentration is 57 nM (active).
Then `CC1(C)C2CCC1(C)C(OC(=O)CCn1ccnc1)C2` (centres undefined), with “inactive”; and `COC(=O)c1ccc(NC(=O)C(C)N2C(=O)c3ccccc3C2=O)cc1` (centres undefined), with “inactive”.
With `CCCC[C@H]1C(=O)N(c2ccccc2)N(c2ccc(O)cc2)C1=O` the entry was “inactive”; with `Cc1cc(C)c2c(n1)nn1c(N3CCN(c4cccc(Cl)c4)CC3)cc(C)nc21`, 100 nM (active); with `O=C(CCS(=O)(=O)Cc1ccccc1F)NCCCN1CCCCC1`, “inactive”.
Then `Cn1c(SCC(=O)OC2CCCCC2)nnc1-c1ccc(S(=O)(=O)N2CCCC2)cc1`, with “inactive”; and `O=C(Cn1[nH]c(=O)c2ccccc2c1=O)Nc1cccc(-c2nnc3n2CCCCC3)c1`, with “inactive”; and `COc1ccc(N(C(=O)c2cccnc2)S(=O)(=O)c2ccc3c(c2)n(C)c(=O)n3C)cc1`, with “inactive”.
For the compound `COc1ccccc1C(=O)N1CCNC(=O)C1CC(=O)Nc1ccc(Cl)cc1` (centres undefined), the max dye-equivalent concentration entry is “inactive”.
On to `COC(=O)Cc1cc(=O)n(-c2nc3ccccc3s2)[nH]1`, for which the max dye-equivalent concentration entry was “inactive”.
Then `O=C(c1cc(C(F)(F)F)cc(C(F)(F)F)c1)N1CCC2(CC1)CN(c1ccncc1)C2`, with “inactive”.
With `CC(C)OC(=O)C(C#N)c1nc2ccccc2nc1N1CCN(Cc2ccc3c(c2)OCO3)CC1` (centres undefined) the figure was 110 nM (active); with `Cc1nc2ccccc2c(=O)n1CCCn1ccnc1`, “inactive”.
With `O=C1CC(c2ccccc2)C(=O)N1c1cccc(O)c1` (centres undefined) the entry was “inactive”; with `O=C(Cc1c(F)cccc1Cl)N1CCN(C(=O)c2ccco2)CC1`, “inactive”.
In the case of `C=C(C)c1cccc(C(C)(C)NC(=O)N2CCN(c3ncccn3)CC2)c1`, the max dye-equivalent concentration result is “inactive”.
Then `Cc1ccc(S(=O)(=O)NC(=O)NN2C[C@H]3CCC[C@@H]3C2)cc1`, with “inactive”; and `CC(C)Cc1nc(N2CCOCC2)c(C#N)c2c1CCC2`, with 56 nM (active); and `Cc1nn(C)c(C)c1S(=O)(=O)N1CCc2ccccc21`, with “inactive”.
For the compound `Cc1cc(N2C(=O)c3ccc(C(=O)NCc4ccccc4)cc3C2=O)no1`, the max dye-equivalent concentration entry was “inactive”.
As to `O=C(O)[C@@H](O)Cc1ccccn1`, the max dye-equivalent concentration entry was “inactive”.
With `COCCn1c(=O)c(-c2cc(F)cc(F)c2)nc2cnc(N3CCNCC3)nc21` the figure was 350 nM (active).
On to `CCC(=O)Nc1ccccc1N1CCN(S(C)(=O)=O)CC1`, for which the max dye-equivalent concentration entry was “inactive”.
On to `CCCC(=O)NC(C)C(c1cccs1)N1CCN(c2ccccc2)CC1` (centres undefined), for which the max dye-equivalent concentration entry was “inactive”.
Take `O=C(O)[C@@H]1[C@@H](C(=O)O)[C@]23C[C@@]2(C(=O)O)[C@]2(C(=O)O)CCC3=C3CCCC312`: the max dye-equivalent concentration result was “inactive”.
On to `CC1(C)C(=O)C2(CCCCC2)C(=O)OC1c1cccs1` (centres undefined), for which the max dye-equivalent concentration result was “inactive”.
`COc1ccc(C(=O)N2CCC3(CCCN(C(c4ccccc4)c4ccccc4)C3)CC2)cc1`: the max dye-equivalent concentration result is “inactive”.
Turning to `O=c1cc(CSc2ccc(Cl)cc2)nc(N2CCOCC2)[nH]1`, the max dye-equivalent concentration result is “inactive”.
With `COc1ccc(C(=O)n2nc(-c3ccc(Cl)cc3)nc2N)cc1OC` the entry was “inactive”; with `CCOC(=O)N1CCN(C(=O)c2ccc3nc4cc(Cl)ccc4c(=O)n3c2)CC1`, 1300 nM (active); with `O=C(c1csnn1)N1CCC[C@@]2(CCN(Cc3nccs3)C2)C1`, “inactive”.
Then `CS(=O)(=O)N(CC(=O)N1CCN(c2cccc(Cl)c2)CC1)c1ccccc1`, with “inactive”; and `COc1ccc(-c2nnc(SCC(=O)c3ccco3)n2-c2ccccc2)cc1`, with “inactive”; and `CCC(=O)Nc1nc(OC)cc(OC)n1`, with “inactive”.
Then `CCOC(=O)c1cc(NC(=O)SCC(=O)O)c(C)nc1C`, with “inactive”; and `COc1ccc(NC(C)=O)cc1NC(=O)CN1CCN(C2c3ccccc3-c3ccccc32)CC1`, with “inactive”.
In the case of `c1ccc(-c2oc3ncnc(N4CCOCC4)c3c2-c2ccccc2)cc1`, the max dye-equivalent concentration is 11 nM (active).
Then `O=C(c1cccs1)N1CCCC(c2nc(-c3ccc(F)cc3)no2)C1` (centres undefined), with “inactive”; and `COCc1nnc(NC(=O)CS(=O)(=O)Cc2ccccc2)s1`, with “inactive”; and `C=CCNc1nc(C)nc(OC)n1`, with “inactive”.
With `CCn1c(SCC(=O)c2ccc(Cl)s2)nnc1-c1cccs1` the entry was “inactive”.
For the compound `CC1Cc2ccccc2N1C(=O)CSc1nc2ccccc2o1` (centres undefined), the max dye-equivalent concentration entry is “inactive”.
With `CN1CCc2c(sc3c2c(NCc2ccco2)nc2nnnn23)C1`, the max dye-equivalent concentration was 380 nM (active).
With `Cc1cc(NC(=O)CCC(=O)N(c2cccc(F)c2)C(C(=O)NC2CCCC2)c2ccncc2)no1` (centres undefined) the entry was “inactive”; with `c1ccc2c(Nc3ccncc3)nc(-c3ccc4c(c3)OCO4)nc2c1`, 19 nM (active).
